Shown are actives, neighbours in structure and some others; about 2.4% of the full set was active somewhere.
Prx2 Sm inh = Schistosoma Mansoni Peroxiredoxins (Prx2) | S. mansoni Prx2 activity coupled to TGR/GSH (TGR is thioredoxin glutathione reductase), NADPH fluorescence loss, qHTS | AID 448, 2006 | 0.07% of 65,000 active | Potency, µM
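Purified S. mansoni TGR and Prx2 in pH 7.4 phosphate buffer with EDTA and Tween-20 were preincubated with compounds for 15 min. Further NADPH/GSH was added, then a 2.5 mM H2O2 aliquot initiated turnover, followed kinetically by NADPH fluorescence.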
AmpC nodet inh = Promiscuous and Specific Inhibitors of AmpC Beta-Lactamase (assay without detergent); AmpC nitrocefin hydrolysis, absorbance 480 nm, no detergent; P00811; Potency, µM (titrated, usually from 28.7 µM), for inactives: top-dose activity change, negative = inhibition; 1.8% of 71,000 active; AID 585, 2007; also: % of control where 0% means no effect
Target sequence (P00811 whole entry, looked up): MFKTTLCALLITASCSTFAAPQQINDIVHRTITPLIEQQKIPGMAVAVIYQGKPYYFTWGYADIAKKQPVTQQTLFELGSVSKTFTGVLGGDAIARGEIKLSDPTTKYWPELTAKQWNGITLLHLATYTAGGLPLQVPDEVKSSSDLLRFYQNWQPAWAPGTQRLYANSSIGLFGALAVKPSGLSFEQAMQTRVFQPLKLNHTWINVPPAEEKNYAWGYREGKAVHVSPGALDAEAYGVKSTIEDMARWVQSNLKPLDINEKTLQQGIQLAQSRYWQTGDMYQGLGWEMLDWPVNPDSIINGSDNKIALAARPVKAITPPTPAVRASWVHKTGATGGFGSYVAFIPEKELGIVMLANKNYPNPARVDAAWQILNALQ
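AmpC in 20 mM phosphate buffer pH 7.0 was preincubated 15 min at room temperature with compounds. Nitrocefin (800 uM stock) was then added and hydrolysis followed at 480 nm every 20 s for 4 min.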
AmpC det inh = Promiscuous and Specific Inhibitors of AmpC Beta-Lactamase (assay with detergent); 0.09% of 71,000 active; Potency, µM (series often up to 28.7 µM), for inactives: top-dose activity change, negative = inhibition; AID 584, 2007; purified AmpC, nitrocefin hydrolysis with detergent; active = well fitted curve in the direction sought with a large enough effect; inconclusive = small, poorly fitted or top-dose-only effect; also: % is scaled to controls: 0 for no effect and ±100 for the full control effect
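E. coli AmpC (5.3 nM) in 20 mM phosphate pH 7.0 with 0.01% Triton X-100, preincubated 15 min RT with compound; nitrocefin (2 uL of 800 uM stock) hydrolysis followed by 480 nm absorbance every 20 s over 4 min.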
LT uptake inh = qHTS Assay for Anthrax Lethal Toxin Internalization; Cells, anthrax lethal toxin internalization, FRET ratio (460/530); Potency, µM (top dose mostly 40 µM), for the others: at the highest dose activity change, negative = inhibition, actives largely listed as inhibitors; 0.67% of 70,000 active; also: % is scaled to controls: 0 for no effect and ±100 for the full control effect; nearly all actives have a fitted effect of over 50% in size
* hit, by the source's call; ? = inconclusive; nt = no result shown; [ ] = remark or other dose. Unless noted, calls follow the shape of the full dose curve. Potency is read from the fitted curve at half-maximal effect.

SMILES | Prx2 Sm inh | AmpC nodet inh | AmpC det inh | LT uptake inh
C=C(C)c1cccc(C(C)(C)NC(=O)N2CCN(c3ccccn3)CC2)c1 | >57 | 3.98µM*[single pt active] | 13.7% | -22.4%
CCOC(=O)C1CCN(c2c(NCCCN3CCN(Cc4ccccc4)CC3)c(=O)c2=O)CC1 | >57 | 18.8% | 9.8% | 2.7%
CCCN1C(=O)c2cc(C(=O)NC3CCCCCC3)ccc2C1O (stereo not drawn) | >57 | 3.98µM*[single pt active] | 15.1% | -3.7%
Cc1nn2cc(-c3ccc(Cl)cc3)nc2s1 | >57 | -8.5% | 15.1% | -6.7%
O=C(CCl)c1ccccc1 | nt | -12.9% | 3.5% | 12.6µM*
O=c1c2ccccc2sn1-c1ccc(S(=O)(=O)N2CCCCC2)cc1 | >57 | -7.2% | -4.1% | 0.159µM*
CCn1cc(C(=O)NC2CCCCC2)c(=O)c2cc(S(=O)(=O)N(C)C)ccc21 | >57 | 3.98µM*[single pt active] | 10.7% | -9.4%
CCN(CC)S(=O)(=O)c1ccc(C(=O)OCCN2C(=O)CCC2=O)cc1 | >57 | 3.98µM*[single pt active] | 11.1% | 3.2%
COc1ccc([C@H](O)c2ccccn2)cc1 | >57 | 2.0%[5.75 µM] | -6.7%[5.75 µM] | -6.7%[8 µM]
CCOC(=O)CC(SP(=S)(OC)OC)C(=O)OCC (stereo not drawn) | nt | ? | 6.31µM* | ?
CCOC(=O)Nc1nc(-c2ccccc2)c(C)s1 | >57 | 4.1%[5.75 µM] | -1.6%[5.75 µM] | -6.3%[8 µM]
O=C(CCl)c1ccc(Cl)cc1Cl | nt | -3.1% | 11.7% | 5.01µM*
O=S(=O)(NCc1ccccn1)c1cccc2cccnc12 | >57 | 11.0% | 9.6% | -2.3%
O=C(Nc1ccccc1-c1nc2ccccc2o1)c1ccc2c(c1)OCCO2 | >57 | -20.8% | 5.0% | -17.0%
c1ccc2cc(NCNc3ccc4ccccc4c3)ccc2c1 | >57 | -14.8%[5.75 µM] | 10.8%[5.75 µM] | -12.2%[8 µM]
CCN(CC)C(=O)c1ccc(CS(=O)(=O)c2ccc(OC)cc2)o1 | >57 | 3.98µM*[single pt active] | 13.9% | -9.5%
Cc1ccc(-c2nc(CS(=O)CC(=O)NCCCN3CC(C)CC(C)C3)c(C)o2)cc1 (stereo not drawn) | >57 | 3.98µM*[single pt active] | 13.8% | -6.5%
C=CCN1CC[C@]23c4c5ccc(O)c4O[C@@H]2C(=O)CC[C@@]3(O)[C@H]1C5 | >57 | 5.7% | -1.5% | 4.2%
C=CCN1CC[C@]23c4c5ccc(O)c4O[C@@H]2/C(=N/NC(=O)c2ccccc2)CC[C@@]3(O)[C@H]1C5 | >57 | 0.2% | -2.9% | ?
Cc1cc(N2CCCN(C)CC2)nc2cc(Cl)ccc12 | nt | 37.1% | 5.8% | 10µM*
COc1cc2cc(C(c3nnnn3C3CCCC3)N3CCc4ccccc43)c(=O)[nH]c2cc1OC (stereo not drawn) | >57 | 118.3% | 19.6% | ?
Cn1c(Cn2c(=O)sc3ccccc32)nnc1SCC(=O)Nc1ccc(F)cc1 | >57 | 3.98µM*[single pt active] | 10.5% | -5.9%
CN(C)CS/C(N)=N/[C@H](O)C(Cl)(Cl)Cl | >57 | -6.9%[5.75 µM] | -2.0%[5.75 µM] | -14.9%[8 µM]
CS(=O)(=O)N1CCc2cc(-c3csc(NC(=O)Cc4cccs4)n3)ccc21 | >57 | ? | 1.1% | 12.6µM*
COc1cc(OC)cc([C@H](CNc2ncnc3c2ncn3[C@@H]2O[C@@H](CO)[C@H](O)[C@@H]2O)c2ccccc2C)c1 | >57 | 156.3% | -3.6% | -5.4%
SMILES | Prx2 Sm inh | AmpC nodet inh | AmpC det inh | LT uptake inh
CN(C)c1ccc(C(=O)OCC(=O)Nc2ccc(S(N)(=O)=O)cc2)cc1 | >57 | 15.8µM*[single pt active] | -1.5% | 8.7%
CC(C)N[C@@H](C)Cc1ccc(I)cc1 | >57 | 1.3% | -1.7% | -4.4%
O=C(O)[C@@H]1[C@@H](C(=O)NCc2ccncc2)[C@@H]2C=C[C@@H]1O2 | >57 | 7.6%[5.75 µM] | -2.1%[5.75 µM] | ?
Cc1ccc(-c2csc(N)n2)s1 | >57 | ? | -1.6% | ?
N#Cc1cccc(NC(=O)NCCc2c[nH]c3ccccc23)c1 | >57 | 3.98µM*[single pt active] | 12.5% | 12.6µM*
O=C(NCCN1CCN(c2ccccc2)CC1)C1CCCN(S(=O)(=O)c2cnc[nH]2)C1 (stereo not drawn) | >57 | 2.51µM*[single pt active] | 9.7% | -7.4%
Cc1cc(C)c2c(=O)n(CC(=O)N3CCC(N4CCCCC4)CC3)sc2n1 | >57 | 18.9% | 8.3% | 3.16µM*
CN(C)c1oc(-c2ccccc2F)nc1C#N | >57 | 3.98µM*[single pt active] | 12.7% | -3.2%
O=C1c2ccccc2NC(c2ccco2)N1O (stereo not drawn) | nt | -8.8% | 0.2% | -3.1%
CCN(CC)CCOc1c(Br)ccc2c1sc1nc3n(c(=O)c12)CCC3 | nt | 24.3% | -1.6% | 7.94µM*
